Results as given in PubChem BioAssay (Tox21).
Inconclusive results are not listed. Active and inactive are the calls of the source. Unless noted, calls follow the shape of the dose curve; as a rule, active = well fitted curve in the direction sought with a large enough effect in the repeat runs; inconclusive = weak or mixed curves; inactive = no such curve, though single readings can be large; an effect the other way counts as inactive or inconclusive.

How the values were obtained:
[1] = target: Thyrotropin receptor (Homo sapiens) (UniProt P16473); assay: qHTS assay to identify small molecule agonists of the thyroid stimulating hormone receptor (TSHR) signaling pathway (AID 1224843; calls by dose curve; also: nearly all actives have a fitted effect of over 45% in size)
Outline: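 HEK293/TSHR, 800 cells/well; cpd 30 min RT; add cAMP-d2 + anti-cAMP-cryptate, 1 h RT; fluorescence read on plate reader. 15-pt titration, n=3.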

[2] = qHTS assay to identify small molecule agonists of the hypoxia (HIF-1) signaling pathway - cell viability counter screen (AID 1224844; calls by dose curve; also: nearly all actives have a fitted effect of over 50% in size)
Outline: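 HRE-bla ME-180; 0.5% dFBS; cpd 17 h, 37C, 5% CO2; CellTiter-Glo lum., 30 min RT, post-FRET read, same wells.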

[3] = qHTS assay to identify small molecule agonists of the hypoxia (HIF-1) signaling pathway (AID 1224846; active = well fitted activation curve with a large enough effect in the signal ratio in the repeat runs, not every such curve was filed as active; the % refers to the signal ratio)
Outline: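 Reporter induction in HRE-bla ME-180 cells is taken as agonism: cells sit 5 hrs after plating, receive compounds or DMSO only, incubate 17 hrs at 37C under 5% CO2, and are loaded with CCF4-AM for beta-lactamase FRET measurement.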

[4] = qHTS assay to identify small molecule agonists of H2AX - cell viability counter screen (AID 1224847; calls by dose curve; also: top concentration of the series differs between compounds; nearly all actives have a fitted effect of over 30% in size)
Outline: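 Viability of CHO-K1 (wild type) cells after 3 hr compound exposure was measured by CellTiter-Glo luminescence.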

[5] = qHTS RealTime-Glo MT Cell Viability Assay in HepG2 cells - 24 hour (AID 1224867); also: nearly all actives have a fitted effect of over 50% in size
Outline: (§1)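 HepG2 cells (600/well) were dispensed with RealTime-Glo reagents, incubated 5 h at 37 °C, then treated with compounds in DMSO for up to 40 h. Nonlytic NanoLuc luminescence reflecting viable cells was read at each stated time point.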

[6] = qHTS RealTime-Glo MT Cell Viability Assay in HEK293 cells - 32 hour (AID 1224868); also: top concentration of the series differs between compounds; nearly all actives have a fitted effect of over 50% in size
Outline: (§2)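 HEK293 cells seeded with NanoLuc/prosubstrate reagent, rested 5 h at 37 C, then dosed and kept at 37 C up to 40 h. Nonlytic real-time luminescence from viable cells read at 0, 8, 16, 24, 32 and 40 h.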

[7] = A CellTox Green Cytotoxicity Assay to monitor cytotoxicity in HEK293 cells - 0 hour (AID 1224869); also: nearly all actives have a fitted effect of over 50% in size; also: potency is read from the fitted curve at half-maximal effect
Outline: (§3)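 Tox21 screen in HEK293: membrane-impermeant cyanine dye fluoresces on binding dead-cell DNA; compound pinned 5 h post-seeding, plates held at 37 C, signal read repeatedly through 40 h.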

[8] = qHTS RealTime-Glo MT Cell Viability Assay in HepG2 cells - 40 hour (AID 1224870); also: nearly all actives have a fitted effect of over 50% in size
Outline: (§4)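 HepG2 cells (600/well) mixed with RealTime-Glo MT reagent, settled 5 h at 37 C/5% CO2 before compound addition. Nonlytic NanoLuc luminescence from viable-cell prosubstrate reduction read repeatedly during 40 h treatment at 37 C.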

[9] = A CellTox Green Cytotoxicity Assay to monitor cytotoxicity in HEK293 cells - 40 hour (AID 1224871); also: nearly all actives have a fitted effect of over 45% in size; also: potency is read from the fitted curve at half-maximal effect
Outline: as §3

[10] = qHTS RealTime-Glo MT Cell Viability Assay in HEK293 cells - 16 hour (AID 1224872)
Outline: as §2

[11] = qHTS RealTime-Glo MT Cell Viability Assay in HepG2 cells - 8 hour (AID 1224873); also: nearly all actives have a fitted effect of over 55% in size
Outline: as §4

[12] = qHTS RealTime-Glo MT Cell Viability Assay in HEK293 cells - 40 hour (AID 1224874); conditions: RealTime-Glo luminescence; max response: stronger effect = lower value; also: nearly all actives have a fitted effect of over 50% in size
Outline: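 HEK293 + NanoLuc + prosubstrate, 600 cells/well; 5 h, 37 C/5% CO2; compound 23 nL in DMSO by pintool; 37 C; luminescence read at 0, 8, 16, 24, 32 and 40 h time points.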

[13] = A CellTox Green Cytotoxicity Assay to monitor cytotoxicity in HEK293 cells - 24 hour (AID 1224875); also: nearly all actives have a fitted effect of over 45% in size; also: potency is read from the fitted curve at half-maximal effect
Outline: as §3

[14] = A CellTox Green Cytotoxicity Assay to monitor cytotoxicity in HepG2 cells - 16 hour (AID 1224876); also: nearly all actives have a fitted effect of over 45% in size; also: potency is read from the fitted curve at half-maximal effect
Outline: (§5)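 Measurements at 0, 8, 16, 24, 32 and 40 h of treatment captured CellTox Green fluorescence in HepG2 cells that had been co-plated with reagent and preincubated 5 h at 37 C/5% CO2.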

[15] = qHTS RealTime-Glo MT Cell Viability Assay in HepG2 cells - 32 hour (AID 1224877); also: nearly all actives have a fitted effect of over 55% in size
Outline: as §1

[16] = A CellTox Green Cytotoxicity Assay to monitor cytotoxicity in HepG2 cells - 24 hour (AID 1224878); also: nearly all actives have a fitted effect of over 45% in size; also: potency is read from the fitted curve at half-maximal effect
Outline: as §5

[17] = A CellTox Green Cytotoxicity Assay to monitor cytotoxicity in HepG2 cells - 40 hour (AID 1224879); also: nearly all actives have a fitted effect of over 40% in size; also: potency is read from the fitted curve at half-maximal effect
Outline: as §5

[18] = qHTS assay to identify small molecule agonists of H2AX (AID 1224845; active = well fitted activation curve with a large enough effect in the signal ratio in the repeat runs, not every such curve was filed as active; the % refers to the signal ratio)
Outline: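 Wild-type CHO-K1 cells, plated overnight, exposed 3hr at 37C to 15 concentrations (0.76% DMSO final). Lysed, then HTRF anti-pH2AX (S139) cryptate and anti-H2AX-d2 antibodies, 24 hr room temperature; 665/620 nm emission read.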

[19] = qHTS assay to identify small molecule antagonists of the estrogen related receptor (ERR) signaling pathway from Tox21 library (AID 1224848); also: nearly all actives have a fitted effect of over 50% in size
Outline: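 Compounds dissolved in DMSO are pin-transferred onto ERR reporter cells (2,000 per well) that have settled for 6 h at 37 C. Plates then incubate 18 h at 37 C before ONE-Glo luciferase reagent and a luminescence read 30 min later.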

[20] = qHTS assay to identify small molecule agonists of the estrogen related receptor (ERR) signaling pathway from Tox21 library (AID 1224849; calls by dose curve; also: nearly all actives have a fitted effect of over 15% in size); conditions: ERR reporter cell line, ONE-Glo luciferase, 18 h; at 92.4 µM (top of the series) unless noted
Outline: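 Tox21 compounds tested for ERR agonism in an NTP reporter cell line: 18 h treatment at 37 C, then ONE-Glo luminescence.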
% is scaled to controls: 0 for no effect and ±100 for the full control effect.

Chain of Thyrotropin receptor (Homo sapiens) (P16473 whole entry, looked up): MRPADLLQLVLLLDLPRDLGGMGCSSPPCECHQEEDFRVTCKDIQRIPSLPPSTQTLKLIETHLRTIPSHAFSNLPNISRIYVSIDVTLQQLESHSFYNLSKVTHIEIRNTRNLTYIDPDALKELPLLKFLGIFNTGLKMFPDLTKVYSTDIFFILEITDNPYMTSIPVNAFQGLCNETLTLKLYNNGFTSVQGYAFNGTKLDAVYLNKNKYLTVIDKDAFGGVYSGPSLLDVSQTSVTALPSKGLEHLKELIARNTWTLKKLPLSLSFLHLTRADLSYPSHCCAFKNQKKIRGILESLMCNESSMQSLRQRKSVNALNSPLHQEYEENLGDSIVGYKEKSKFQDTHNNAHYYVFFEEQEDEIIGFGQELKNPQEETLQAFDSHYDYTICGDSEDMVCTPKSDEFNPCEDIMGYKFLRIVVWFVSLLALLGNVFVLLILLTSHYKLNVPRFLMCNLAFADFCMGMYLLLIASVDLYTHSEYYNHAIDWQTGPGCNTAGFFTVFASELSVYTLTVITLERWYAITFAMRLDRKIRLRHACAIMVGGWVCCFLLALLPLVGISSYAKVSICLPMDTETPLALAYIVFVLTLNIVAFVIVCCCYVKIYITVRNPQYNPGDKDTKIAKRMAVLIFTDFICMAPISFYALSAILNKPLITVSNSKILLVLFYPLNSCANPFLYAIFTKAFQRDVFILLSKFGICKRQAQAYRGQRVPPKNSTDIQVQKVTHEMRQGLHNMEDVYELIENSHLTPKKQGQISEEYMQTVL

CCOC(=O)C(Br)c1ccccc1 (stereo not drawn)
inactive: Potency [1] | Potency [2] | outcome [3] | Potency [4] | Potency [5] | Potency [6] | Potency [7] | Potency [8] | Potency [9] | Potency [10] | outcome [11] | max response [12] 15.2% | Potency [13] | Potency [14] | Potency [15] | Potency [16] | Potency [17]

OCCN1CCN(CCO)CC1
inactive: Potency [1] | Potency [2] | Potency [18] | Potency [4] | Potency [5] | Potency [6] | Potency [7] | Potency [8] | Potency [10] | outcome [11] | max response [12] 1.21% | Potency [13] | Potency [14] | Potency [15] | Potency [16] | Potency [17]

CCCOCCC
inactive: Potency [1] | Potency [2] | outcome [3] | Potency [4] | Potency [5] | Potency [6] | Potency [8] | Potency [10] | outcome [11] | max response [12] 23.9% | Potency [13] | Potency [14] | Potency [15] | Potency [16] | Potency [17]

CC(C)c1ccccc1
inactive: Potency [1] | Potency [2] | outcome [3] | Potency [4] | Potency [5] | Potency [6] | Potency [7] | Potency [8] | Potency [10] | outcome [11] | max response [12] 1.09% | Potency [13] | Potency [14] | Potency [15] | Potency [16] | Potency [17]

CC(=O)Oc1cc(C(C)C)c(OCCN(C)C)cc1C
inactive: Potency [1] | Potency [2] | Potency [18] | Potency [4] | Potency [5] | Potency [7] | Potency [9] | outcome [11] | Potency [13] | Potency [14] | Potency [15] | Potency [16] | Potency [17]

CCCC(CCC)(C(=O)OCC)C(=O)OCC
inactive: Potency [1] | Potency [2] | outcome [3] | Potency [4] | Potency [5] | Potency [6] | Potency [7] | Potency [8] | Potency [9] | Potency [10] | outcome [11] | max response [12] 0.553% | Potency [13] | Potency [14] | Potency [15] | Potency [17]

CC/C=C\CCOC(=O)C(C)C
inactive: Potency [1] | Potency [2] | outcome [3] | Potency [4] | Potency [5] | Potency [6] | Potency [7] | Potency [8] | Potency [9] | Potency [10] | outcome [11] | max response [12] -2.11% | Potency [13] | Potency [14] | Potency [15] | Potency [16] | Potency [17]

O=C1CCC(C2CCCCC2)CC1
active: Potency [7] 43.6 µM | Potency [9] 49 µM | Potency [13] 43.6 µM | Potency [14] 38.9 µM | Potency [16] 38.9 µM | Potency [17] 38.9 µM
inactive: Potency [1] | Potency [2] | outcome [3] | Potency [4] | Potency [19] | activity change, positive = activation [20] -9.72% | Potency [5] | Potency [8] | outcome [11] | Potency [15]

NNS(=O)(=O)c1ccc(Oc2ccc(S(=O)(=O)NN)cc2)cc1
inactive: Potency [1] | Potency [2] | outcome [3] | Potency [4] | Potency [19] | activity change, positive = activation [20] -13.2% | Potency [5] | Potency [6] | Potency [9] | Potency [10] | outcome [11] | max response [12] 0.181% | Potency [13] | Potency [14] | Potency [15] | Potency [17]

CC(C)=CCCC(C)CCOC=O (stereo not drawn)
inactive: Potency [1] | Potency [2] | outcome [3] | Potency [4] | Potency [5] | Potency [6] | Potency [7] | Potency [8] | Potency [9] | Potency [10] | outcome [11] | max response [12] 13.4% | Potency [13] | Potency [14] | Potency [15] | Potency [16] | Potency [17]

Cc1nnc(SCC2=C(C(=O)O)N3C(=O)[C@@H](NC(=O)Cn4cnnn4)[C@H]3SC2)s1
inactive: Potency [1] | Potency [2] | Potency [18] | Potency [4] | Potency [5] | Potency [6] | Potency [7] | Potency [8] | Potency [9] | Potency [10] | outcome [11] | max response [12] 6.83% | Potency [13] | Potency [14] | Potency [15] | Potency [16] | Potency [17]

C[C@@H](N)C(=O)O
inactive: Potency [1] | Potency [2] | Potency [18] | Potency [4] | Potency [5] | Potency [6] | Potency [10] | outcome [11] | max response [12] 1.04% | Potency [13] | Potency [14] | Potency [15] | Potency [16] | Potency [17]

O=C1Nc2ccc([N+](=O)[O-])cc2C1=O
inactive: Potency [1] | Potency [2] | Potency [18] | Potency [4] | Potency [5] | Potency [7] | Potency [9] | outcome [11] | Potency [13] | Potency [14] | Potency [15] | Potency [16] | Potency [17]

CCOc1ccc2nc(N)sc2c1
inactive: Potency [1] | Potency [2] | outcome [3] | Potency [19] | Potency [5] | Potency [6] | Potency [7] | Potency [8] | Potency [9] | Potency [10] | outcome [11] | max response [12] -4.71% | Potency [13] | Potency [14] | Potency [15] | Potency [16] | Potency [17]
active: activity change, positive = activation [20] 78%

FC(F)(F)C(F)(F)C(F)(F)C(F)(F)C(F)(F)C(F)(F)C(F)(F)C(F)(F)Br
inactive: Potency [1] | Potency [2] | outcome [3] | Potency [4] | Potency [19] | activity change, positive = activation [20] 6.1% [at 42.5 µM] | Potency [5] | Potency [6] | Potency [7] | Potency [8] | Potency [9] | Potency [10] | outcome [11] | max response [12] -0.235% | Potency [13] | Potency [14] | Potency [15] | Potency [16] | Potency [17]

CCCS(=O)c1ccc2nc(NC(=O)OC)[nH]c2c1 (stereo not drawn)
active: Potency [17] 12 µM
inactive: Potency [1] | Potency [2] | outcome [3] | Potency [4] | Potency [5] | Potency [8] | Potency [9] | Potency [10] | outcome [11] | Potency [13] | Potency [14] | Potency [15]
